# This is a sample that favours compounds with a hit; in the whole collection about 3.9% have one here.
# D1 PAM – Potentiators of Human D1 Dopamine Receptor: qHTS | HEK293 TREx D1 cells, calcium flux, dopamine EC20 potentiation | 360,000 compounds, 0.036% hits | potentiation, % at 10 µM | D(1A) dopamine receptor (Homo sapiens), P21728; in the data active = potentiation above about 30%; note: 0% is about no effect
# D1 ag – Allosteric Agonists of the Human D1 Dopamine Receptor: qHTS. 360,000 compounds, 1% hits. HEK293 T-REx D1 cells, calcium flux, agonist mode. D(1A) dopamine receptor (Homo sapiens), P21728. activation, % at 2 µM. AID 504660, 2011; in the data active = activation above about 30%; note: 0% is about no effect
#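 Tetracycline-induced HEK293 TREx D1 cells, force-coupled to calcium signalling, were dye-loaded with a no-wash calcium kit. Compound was pin-added after a 10 s baseline. Fluorescence was read kinetically at 1 cycle/s for 180 s, with calcium rises flagged as agonism.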
# GALK inhibitor – qHTS Assay for Inhibitors of Human Galactokinase (GALK) | Purified GALK, Kinase-Glo residual ATP luminescence | Potency, µM (titrated, usually from 57.5 µM), inactives show at the highest dose activity change, negative = inhibition, most hits filed as inhibitors | 270,000 compounds, 0.007% hits | AID 1868, 2009; note: potency is the fitted concentration of half-maximal effect; % is set by controls: 0 for no effect and ±100 for the full control effect
#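 Luminescence from leftover ATP (Ultra-Glo luciferase/luciferin) served as read-out after a 1 h room-temperature reaction of 5 nM GALK with 35 uM ATP and 100 uM galactose.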
# Eya2 phos inh – qHTS Assay for Inhibitors of the Phosphatase Activity of Eya2. Protein phosphatase EYA2 (Homo sapiens), O00167. recombinant Eya2, OMFP fluorescence dephosphorylation (OMFP is methylfluorescein phosphate). Potency, µM (top dose mostly 76.9 µM), without a hit: top-dose activity, negative = inhibition, actives largely listed as inhibitors. 330,000 compounds, 0.006% hits. AID 488837, 2010; note: potency is the fitted concentration of half-maximal effect; % is set by controls: 0 for no effect and ±100 for the full control effect
#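 Eya2 protein (added as 0.2 uM solution) was preincubated with compound for 10 min at ambient temperature in 50 mM HEPES pH 7.5, 50 mM NaCl, 5 uM MgCl2, 0.05% BSA, 1 mM DTT. OMFP (added at 50 uM) then reacted 10 min; fluorescence read at 485/525 nm.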
# D1 antag – Antagonist of Human D 1 Dopamine Receptor: qHTS | activity change, negative = inhibition, % at 10 µM | D(1A) dopamine receptor (Homo sapiens), P21728 | HEK293 TREx D1 cells, calcium flux, dopamine EC80; stronger effect = lower value | 360,000 compounds, 3.2% hits; in the data active = activity change below about -30%; note: % is set by controls: 0 for no effect and ±100 for the full control effect
#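 Compound effects on dopamine-evoked calcium signalling were measured in tetracycline-induced HEK293 Trex D1 cells. Dopamine at EC80 followed a 180 s compound pre-read, and fluorescence was tracked kinetically for 180 s more.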
# USP2a block – qHTS Assay for Inhibitors of Ubiquitin-specific Protease USP2a Using CHOP2 as the Reporter. Ubiquitin carboxyl-terminal hydrolase 2 (Homo sapiens), O75604. USP2 core, Ub-CHOP2 coupled fluorogenic reporter, 485/531. Potency, µM (series often up to 38.3 µM), inactives show at the top dose activity change, negative = inhibition, usual class: inhibitors. 330,000 compounds, 0.01% hits;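 note: potency is the fitted concentration of half-maximal effect; plate controls were DMSO wells for no effect and full inhibition by NEM control for full effect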
# Target sequence (O75604 whole entry, looked up): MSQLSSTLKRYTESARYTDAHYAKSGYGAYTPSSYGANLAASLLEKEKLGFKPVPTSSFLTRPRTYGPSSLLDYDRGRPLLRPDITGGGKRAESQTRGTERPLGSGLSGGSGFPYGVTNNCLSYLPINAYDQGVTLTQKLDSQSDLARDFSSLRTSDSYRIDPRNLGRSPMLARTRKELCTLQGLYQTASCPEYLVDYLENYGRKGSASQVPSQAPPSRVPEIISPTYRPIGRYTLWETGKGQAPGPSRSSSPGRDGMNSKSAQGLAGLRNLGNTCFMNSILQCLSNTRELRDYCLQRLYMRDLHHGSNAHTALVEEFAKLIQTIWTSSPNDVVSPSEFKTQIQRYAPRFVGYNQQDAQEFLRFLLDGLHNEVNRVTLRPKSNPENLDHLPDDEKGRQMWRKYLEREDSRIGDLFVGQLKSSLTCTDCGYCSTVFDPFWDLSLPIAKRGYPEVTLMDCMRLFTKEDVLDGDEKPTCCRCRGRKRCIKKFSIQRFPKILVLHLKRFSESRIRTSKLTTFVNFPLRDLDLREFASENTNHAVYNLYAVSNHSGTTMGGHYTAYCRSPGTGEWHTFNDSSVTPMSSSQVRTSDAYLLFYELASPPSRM
#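 Cell-free coupled assay: 10nM USP2 core preincubated 30min RT with compound in Tris-HCl pH 8.0/CaCl2/CHAPS buffer, then 25nM Ub-CHOP2 and 25nM reporter substrate; fluorescence (Ex 485/Em 531) read after 60min RT, normalized to NEM inhibition, concentration-response curves fitted.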
# * hit, by the source's call; ? = inconclusive; . = not tested or not shown; ! = a repeat was not active; [ ] = remark or other dose. Unless noted, calls come from the whole dose curve; as a rule, active = well fitted inhibition curve with a large enough effect; inconclusive = small, poorly fitted or top-dose-only effect, or effect the other way; inactive = flat fitted curve, though single readings scatter.
SMILES,D1 PAM,D1 ag,GALK inhibitor,Eya2 phos inh,D1 antag,USP2a block
CCOC(=O)c1cccc(NC(=O)CCCn2nc(C)c3c(C)n(-c4ccccc4)nc3c2=O)c1,0,6,.,.,3,.
NC/C=C/C(=O)O,.,.,.,2%,.,.
Cc1cccc(-n2c(C)cc(/C=C3\C(=N)N4N=C(CC(C)C)SC4=NC3=O)c2C)c1,-1,3,-4%,2%,6,1%
CCN(CC)CCCNc1cc(C(F)(F)F)c(C#N)c2nc3ccccc3n12,-2,46*,-3%,1%,-1,5%
O=C(OCc1cc(=O)n2nc(C3CCCCC3)sc2n1)c1ccc(F)cc1,-3,5,.,.,7,.
O=C(NCCc1ccccn1)c1cccc(S(=O)(=O)N2CCCCCC2)c1,-3,0,2%,.,1,.
CC(=O)c1c(C(C)=O)c(C)n(NC(=O)c2ccccc2Cl)c1C,-12,15,-4%,5%,-49*,-1%
CN(C)c1ccc(CNC(=O)CCC(=O)N2Cc3ccccc3Oc3ncccc32)cc1,0,2,.,.,-3,.
CCCNC(=O)c1cnc2c(-c3ccc(OCC)c(OCC)c3)c(C)nn2c1-c1ccccc1,-4,1,.,.,0,.
C#CCNC(=O)C1=C[C@@H](c2ccc(Br)cc2)C[C@@H](OCc2ccc(CO)cc2)O1,-4,-5,5%,12%,-31*,2%
CCOC(=O)c1cccc(NC(=O)CCc2c(C)nn(-c3ccc(N4CCCCC4)nn3)c2C)c1,-3,0,.,.,2,.
COc1ccc(-c2ccc(SCC(=O)N3CCOCC3)nn2)cc1,-14,7,8%,8%,-31*,1%
COc1ccc(CCNC(=O)CSCc2nc(-c3cccc(C)c3)oc2C)cc1OC,-3,5,.,.,-2,.
O=C(CSCc1cnn(-c2ccccc2)c1-n1cccc1)NCc1cccnc1,-4,21,1%,12%,10,5%
COC(=O)c1ccc(NC(=S)NCCc2ccccc2C)cc1,-5,23,-1%,0%,-36*,1%
Cn1nnnc1Sc1ncnc2scc(-c3cc4ccccc4o3)c12,-6,3,.,-1%,-44*!,3%
O=C(N/N=C/c1cc(Cl)cc(Cl)c1O)c1ccncc1,2,68*,6%,17%,0,?
Cc1nc2ccccc2n1CC(O)COc1ccc(Br)cc1 (configuration not stated),-4,11,15%,-9%,-20,3%
COc1cccc(-c2c(C(=O)N/N=C(\C)c3ccncc3)nnn2-c2nonc2N)c1,-2,2,0%,-10%,8,-2%
COc1cc(N)c(C(=O)c2nccc3cc(OC)c(OC)cc23)cc1OC,-3,15,4%,7%,27,4%
CCOC(=O)c1nn(-c2ccc(OC)cc2)c(=O)c2c(NC(=O)Cc3ccccc3)scc12,16,4,.,.,2,.
O=C(Nc1ccccc1)NC1CS(=O)(=O)CC1O (configuration not stated),-9,2,2%,-13%,-41*,0%
CN(C)c1ccc(C(=S)N2CCN(c3ccc([N+](=O)[O-])cc3)CC2)cc1,-4,1,0%,-4%,-32*,2%
COc1cccc(-c2nnc(SCC(=O)NC3CCS(=O)(=O)C3)n2C)c1 (configuration not stated),-7,3,.,15%,-35*,2%
Cc1nc(-c2cccc(F)c2)sc1CCNC(=O)c1c(F)cccc1Cl,0,3,.,.,-25,.
SMILES,D1 PAM,D1 ag,GALK inhibitor,Eya2 phos inh,D1 antag,USP2a block
Cc1cc(NC(=O)CCSc2ccccc2)ccc1Br,-9,5,0%,1%,-30*,0%
Cc1ccc2nc(N(CCCN(C)C)C(=O)c3ccc(Br)s3)sc2c1,-3,41*!,-1%,-21%,-2,-2%
CCCCC(=O)NC(NC(=S)N1CCOCC1)C(Cl)(Cl)Cl (configuration not stated),5,5,0%,-8%,-34*,2%
CSc1ccc(CN(C)C(=O)c2cc(S(=O)(=O)NCc3ccccc3)ccc2C)cc1,-13,3,.,-24%,5,0%
CC1CCN(C(C(=O)Nc2ccc3c(c2)OCO3)c2ccccc2)CC1 (configuration not stated),-9,2,2%,-12%,-42*,-2%
CCCCn1c(CNC(=O)c2ccc(OC)cc2)nnc1SCC(=O)Nc1ccccc1,-6,1,.,.,-69*,.
COc1ccccc1Nc1nn2c(=O)c3ccc(C(=O)N4CCCCC4)cc3nc2s1,-4,1,-9%,4%,-43*!,3%
COc1ccc(-c2cc(NCc3ccc(C)cc3)n3cnnc3n2)cc1,-2,0,.,.,-8,.
COc1ccc(S(=O)(=O)NCc2cn3c(C)csc3n2)cc1F,-2,3,1%,-40%,-49*,2%
COc1cc2c(cc1OC)CN(C(=O)c1cccc(S(=O)(=O)N(C)C)c1)CC2,-2,1,-2%,-7%,-1,-2%
Cn1nnnc1Sc1ncnc2scc(-c3ccc(C(=O)OC(C)(C)C)cc3)c12,14,5,.,.,-6,.
COc1cc(CC(=O)OCC(=O)NCC(C)C)cc(OC)c1OC,-3,9,-2%,-30%,-33*,2%
COc1ccc(-c2sc(Nc3ccccc3)n[n+]2-c2ccccc2)cc1Br,0,4,.,13%,-31*,4%
CC(=O)Nc1cccc(C(=O)/C=C/c2ccc(N(C)C)cc2)c1,15,401*,1%,?,6,6%
CCN1C(=O)C(=O)N(CC(=O)c2[nH]c(C)c(C(C)=O)c2C)C1=O,-3,1,.,-5%,-9,1%
O=C(NCc1cccs1)C1CCC(CNS(=O)(=O)c2ccccc2)CC1 (configuration not stated),-8,2,2%,-21%,-33*,-1%
CCOc1ccc(-c2cn3c(n2)sc2cc(C(=O)NC4CCCc5ccccc54)ccc23)cc1 (configuration not stated),-3,1,.,.,-3,.
CCOC(=O)c1cc(-c2ccc(C)cc2)n(CCC(=O)NCCN(C)C)c1C,-7,63*,0%,0%,-8,-6%
CCC1CCCCN1S(=O)(=O)c1ccc(NC(=O)c2ccncc2)cc1 (configuration not stated),-5,18,2%,-5%,-34*,-4%
